# Compounds with a hit are over-represented: about 8% of the library has one in this group of screens.
# HCV inh: blocks hepatitis C virus; Potency, µM (series often up to 41.8 µM), actives largely listed as inhibitors; actives 3.4% (n = 340,000); AID 651820; Huh7.5.1 HCVcc-Cre infection, luciferase reporter, 44 h; active = well fitted inhibition curve with a large enough effect; inconclusive = small, poorly fitted or top-dose-only effect, or another doubt; inactive = no such curve, though single readings can be large or run the other way
#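 After 44 h co-culture of compound, cells and HCVcc-Cre (~0.5 moi), substrate is added for 15 min at room temperature and luciferase measured over 15 sec. Cells were seeded at 1,000/well and pre-cultured 4 h.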
# HCMV antiviral: human cytomegalovirus inhibition; HFF cells, HCMV-luciferase reporter, 72 h; active compounds read low; activity change, negative = inhibition, % at 57.5 µM; actives 4.5% (n = 410,000); AID 1259415; in the data active = activity change below about -60%; inconclusive = no clear call, values can overlap the other calls; inactive = above about -39%
#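 Steps: HFFs plated, 16 h 37C; compounds added; HCMV-luciferase added to MOI 1 PFU/cell; 72 h 37C; OneGlo reagent, 5 min room temperature; luminescence read, normalized to controls.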
# SARS PLpro yeast: inhibitors of SARS-CoV papain-like protease in yeast | S. cerevisiae expressing SARS-CoV PLpro, growth rescue | Potency, µM (highest dose often 32.9 µM), actives largely listed as activators | AID 485353 | actives 0.19% (n = 330,000); calls by dose curve; also: nearly all actives have a fitted effect of over 55% in size
# Marburg entry inh: inhibitors of Marburg virus binding or cell entry. actives 1.8% (n = 300,000). Marburg virus pseudotyped entry inhibition, cell reporter. Potency, µM (highest dose often 37.8 µM), actives largely listed as inhibitors; calls by dose curve; tested in HEK293 cells
# FMDV inh: foot and mouth disease virus antiviral activity; FMDV antiviral cell-based qHTS; Potency, µM (highest dose often 57.9 µM), most hits filed as inhibitors; actives 1.2% (n = 410,000); AID 1159524; calls by dose curve; tested in HEK293T cells; also: read-out not given here; nearly all actives have a fitted effect of over 45% in size
# LASV entry inh: blocks Lassa virus binding to or entry into cells. Lassa virus pseudotype entry inhibition, cell reporter. Potency, µM (series often up to 37.9 µM), actives largely listed as inhibitors. actives 1.2% (n = 300,000). AID 540256; calls by dose curve; tested in HEK293 cells; also: nearly all actives have a fitted effect of over 50% in size
# Hits are given with their value; . = inactive; ? = inconclusive; / = no result shown; + = active, no number; ! = a repeat was not active.
SMILES,HCV inh,HCMV antiviral,SARS PLpro yeast,Marburg entry inh,FMDV inh,LASV entry inh
O=C1CCCCC1Sc1nnc(-c2ccc3c(c2)OCO3)o1 (stereo unspecified),.,?,.,5.6µM,4µM,?
Cc1cc(N2CCCC2)nc(-c2ccccc2O)n1,3.2µM,-102,.,.,.,.
CC1(C)CC2CC(C)(CN2C(=S)Nc2ccccc2)C1 (stereo unspecified),.,-61,.,.,.,.
O=C(CSc1nc2ccccc2c(=O)n1CCCN1CCOCC1)Nc1ccc(F)c(Cl)c1,1.8µM,.,.,/,?,/
CO[C@H]1[C@H](NC(=O)c2ccsc2)c2ccccc2C12CCN(Cc1c(O)ccc3ccccc13)CC2,/,/,/,/,.,/
CCN(CC)CCN(Cc1cc2ccc(C)c(C)c2[nH]c1=O)C(=S)NCc1ccco1,?,-77,.,?,.,5.6µM
COC(=O)[C@]12CCCCC=C1N(Cc1ccc3c(c1)OCO3)C(=O)[C@H](CC(=O)N1CCCCC1)C2,/,-70,/,/,.,/
O=[N+]([O-])c1ccc(Nc2ccccc2O)c([N+](=O)[O-])c1,/,?,/,/,.,/
Cc1ccc(NC(=O)c2cc(=O)c3ccccc3o2)cc1S(=O)(=O)N1CCOCC1,?,.,.,/,.,/
COc1cc(OC)c(NC(=O)c2ccc(-n3cnc4cccnc43)cc2)cc1Cl,/,.,/,/,.,?
COc1cc2cc(CN(Cc3cccs3)C(=S)Nc3ccc(C)cc3)c(=O)[nH]c2cc1OC,.,-69.2,.,?,.,4.61µM
NC(=O)c1cc(-c2ccc(F)cc2)cc(-c2ccncc2)c1N,/,/,/,/,/,.
N#CC(C#N)=C(Nc1ccc(F)cc1)SCc1cccc(F)c1,10µM,-98.6,.,7.08µM,?,12.6µM
Nc1cc(S(=O)(=O)N2CCOCC2)ccc1Oc1cccc(Br)c1,5µM,-77,.,?,?,?
COc1ccc(-c2nc3cc(C)ccc3cc2CN(C(=O)c2cccs2)C2CC2)cc1OC,/,/,/,/,.,/
COc1cccc(-c2nc(NC(C)(C)C)c3ccccc3n2)c1O,?,.,.,.,25.1µM,?
O=C(NCCCO)/C(=C/c1ccc(-c2cccc([N+](=O)[O-])c2)o1)NC(=O)c1ccccc1,.,.,.,?,.,.
O=C1Nc2ccccc2/C1=C/c1ccccc1Cl,?,.,.,?,.,?
Cn1c(-c2cc(Cl)ccc2O)nc2c1c(=O)[nH]c(=O)n2Cc1ccccc1,?,.,.,2µM,?,?
C[C@H]1CN([C@@H](C)CO)S(=O)(=O)c2ccc(Br)cc2O[C@H]1CN(C)Cc1ccccc1,/,.,/,/,?,/
COc1ccccc1CN1CC(C(=O)N2CCC(OC)CC2)CCC1=O (stereo unspecified),.,-63.7,.,.,.,.
Cc1cccc(OCc2cc(-c3ccccc3)no2)c1C,.,.,.,/,.,/
CC(=O)Nc1sc2c(c1C#N)CCCC2,11µM,.,/,.,.,.
Cc1cc(C)n(C(C)CC(=O)NCc2ccc(Cl)cc2)n1 (stereo unspecified),/,.,/,/,.,.
CNc1nc(-c2ccc3c(c2)CCN3C(=O)c2cccc(F)c2)cs1,11.2µM,.,.,/,.,/
SMILES,HCV inh,HCMV antiviral,SARS PLpro yeast,Marburg entry inh,FMDV inh,LASV entry inh
COc1cccc(CCNc2ncnc3sc(C(=O)N4CCN(C)CC4)c(C)c23)c1,/,/,/,/,.,/
NC(=Nc1c([N+](=O)[O-])cnc2ccccc12)N1CCOCC1,/,.,/,/,.,/
Cc1oc(-c2ccc(Cl)cc2)nc1CS(=O)CC(=O)NCCc1ccccc1 (stereo unspecified),/,.,/,/,.,?
CCN(CC)CCN1c2ccccc2Sc2ccc3ccccc3c21,?,?,.,10µM,.,.
Nc1nc(N)c2cc(Sc3cccc(C(F)(F)F)c3)ccc2n1,/,-70,/,/,?,/
CCOc1cc(CNC2CCCC2)cc(Cl)c1OCc1ccc(F)cc1,4µM,.,.,5.8µM,/,?
O=C(c1ccc2ccccc2c1)N1CCn2c(nnc2C(=O)N2CCOCC2)C1,/,.,/,/,/,/
Cn1c(CNc2ccccn2)c(C#N)c2ccccc21,11µM,.,.,.,.,.
CNC(=O)c1cccnc1Nc1cccc(C(F)(F)F)c1,10µM,.,.,.,.,.
CCOC(=O)CNS(=O)(=O)c1cc(-c2nnc(Nc3ccc4c(c3)OCO4)c3ccccc23)ccc1C,?,-65.2,.,?,.,.
S=C(Nc1ccc2nsnc2c1)NC1CCCCC1,.,-62,.,?,.,.
Cc1cc(S(N)(=O)=O)c(N)c(S(N)(=O)=O)c1,.,.,.,/,.,/
COc1ccc(-c2nc(CSCC(=O)NCCc3ccc(C)cc3)c(C)o2)cc1OC,/,.,/,.,.,.
CSCCC(NS(=O)(=O)c1ccc(C)cc1)C(=O)N1CCN(C(c2ccccc2)c2ccccc2)CC1 (stereo unspecified),?,.,.,?,.,3.5µM
COc1cc(NC(=O)COC(=O)c2[nH]c(C)c(C(C)=O)c2C)cc(OC)c1,10µM,?,.,?,?,.
CCOC(=O)N1CCN(C(=O)c2cn(C)c3ccc(S(=O)(=O)N4CCC(C)CC4)cc3c2=O)CC1,.,.,.,.,.,.
CCN(CC)c1ccc(NC(=O)c2ccc(NC(=O)C3CCCO3)cc2)c(C)c1 (stereo unspecified),.,?,.,.,.,.
Cc1ccc2[nH]c(=O)c(CN(Cc3ccco3)C(=O)c3cccs3)cc2c1,.,/,.,/,/,/
Cc1cc(C)cc(C(=O)N(C)C2CCCN(Cc3ccccc3F)C2)c1 (stereo unspecified),12.6µM,.,.,/,.,/
Cc1cc(C)c2c(=N)c3ccccc3n(CCCCCCCCn3c4ccccc4c(=N)c4c(C)cc(C)nc43)c2n1,.,-74.6,/,7.08µM,.,?
Cc1ccc(NC(=O)CCC(=O)N2Cc3ccccc3Oc3ncccc32)c(C)c1,/,.,/,/,.,.
CC(C)(C)c1ccc(C(=O)CCCN2CCC(OC(c3ccccc3)c3ccccc3)CC2)cc1,/,/,/,?,/,5.17µM
CCOc1ccc(-n2ccnc(SCC(=O)Nc3ccc(OC)cc3OC)c2=O)cc1,8.91µM,.,.,?,.,.
Cc1cccc2c1c1ccc3c(c1n2C)C(=O)C=CC3=O,.,.,.,/,14.1µM,/
Cc1ccc(OCC(=O)N2CCN(c3nnc(-c4ccc(C)cc4)c4ccccc34)CC2)cc1,8.9µM,-99,.,4.1µM,?,?

# Screening results: PubChem, National Center for Advancing Translational Sciences (NCATS)
